From PubChem
A selection: hits, their analogues and other compounds. The true share with any hit is near 3.5%.
Anthrax LF inh2 = anthrax lethal factor protease inhibition. multiplex microsphere protease cleavage assay, LF. inhibition, % at 10 µM. hit rate 0.12% among 360,000; also: plate controls were buffer without enzyme for full effect and enzyme alone for no effect
BoNT-A LC inh2 = BoNT A light chain protease inhibition. multiplex microsphere protease substrate cleavage, flow cytometry. inhibition, % at 10 µM. hit rate 0.17% among 360,000; also: plate controls were buffer without enzyme for full effect and enzyme alone for no effect
BoNT-F LC inh = blocks Botulinum neurotoxin F light chain protease | Multiplex microsphere protease cleavage assay, flow cytometry | inhibition, % at 10 µM | hit rate 0.22% among 360,000 | AID 588497; in the data active = inhibition above about 35%, passing the limit was not always enough; inconclusive = no clear call, values can overlap the other calls; also: plate controls were buffer without enzyme for full effect and enzyme alone for no effect
Bead autofluor = flagged as autofluorescent in microsphere protease counterscreen; fluorescence intensity (concentration not given with the values); hit rate 3.1% among 360,000; compound autofluorescence counterscreen, microsphere flow cytometry; stronger effect = higher value; AID 624483; in the data active = fluorescence intensity above about 16000; inconclusive = no clear call, values can overlap the other calls
Active calls of the source: *; ? = inconclusive. Rule as the data show it, unless noted: active = inhibition above about 30%; inconclusive = no clear call, values can overlap the other calls; inactive = below that.

SMILES	Anthrax LF inh2	BoNT-A LC inh2	BoNT-F LC inh	Bead autofluor
O=C(O)c1ccc(-n2nc(C(F)(F)F)c3c2-c2ccoc2CC3)cc1	1.2	-5.9	-5.9	21579*
COc1ccc(-n2nc(C(=O)NCC(=O)N3CC(C)CC(C)C3)c3ccccc3c2=O)cc1OC (stereo not drawn)	-2.9	0.5	4.0	5609
COc1ccc(OCCCC(=O)Nc2ccc3c(c2)OCO3)cc1	-0.3	-0.5	-1.8	16175*
C=CCn1c(SCCOc2ccccc2)nnc1C(C)NC(=O)c1ccccc1 (stereo not drawn)	-3.3	-0.5	-7.5	6043
CCc1ccccc1NC(=O)c1cnccn1	0.2	-1.8	-3.8	21346*
COCCCN1C(=O)C(CC(=O)NCC2CCCCC2)CC(C(=O)N(C(C)C)C(C)C)=C1C (stereo not drawn)	-5.0	-0.4	-11.2	5444
COc1ccc(S(=O)(=O)NN=C2CCCC2)cc1	-1.1	-1.0	0.1	20396*
CCOC(=O)Cc1nnc(NC(=O)C2CCCCC2)s1	-1.9	-0.4	-4.6	2212
NC(=O)CC[C@H](NC(=O)OCc1ccccc1)C(=O)OCc1ccc(Cl)cc1	-3.2	-1.0	-4.5	1987
O=C(NCc1ccccc1)Nc1nnc([C@@H]2C[C@H](O)[C@@H](CO)O2)s1	-3.1	0.3	-4.5	3413
Cc1ccc(C)c2c1cc(C)c1nnc(SCc3ccccn3)n12	-3.1	-4.7	-5.4	26246*
Cc1ccccc1NC(=O)c1c(F)c(F)c(F)c(F)c1F	-3.4	-0.7	-5.1	16318*
CCCCC(=O)Nc1ccc(C(=O)NCC(=O)OC)cc1	-0.2	-1.0	2.3	22542*
COc1cccc(CN2CCC2(C)C(=O)Nc2cccc(NS(C)(=O)=O)c2)c1OC (stereo not drawn)	-4.8	-0.7	-2.7	3563
C(=N\N1CCN(Cc2cccc3ccccc23)CC1)/c1cccnc1	-11.2	7.0	5.1	20176*
Cc1ccc(NC(=O)c2c(C(F)(F)F)nn(C)c2Cl)cc1C	2.9	?	3.1	19260*
C(=N\n1cnnc1)/c1ccc2c(c1)OCCO2	-2.3	-0.5	-1.1	7927
COc1ccc(OC)c(NC(=O)c2cc3ccccc3o2)c1	-4.3	0.2	-32.3	3336
Cc1nn(CC(O)CN2c3ccccc3Sc3ccccc32)c(C)c1Br (stereo not drawn)	-2.8	0.3	2.7	2667
COc1ccccc1N(C(=O)c1snc(C(N)=O)c1N)C(C(=O)NCCC(C)C)c1ccco1 (stereo not drawn)	-1.5	3.6	4.6	18096*
COc1ccc(NC(=O)C(=O)NCc2ccncc2)c(OC)c1	-2.7	-1.2	-3.4	5011
COc1ccc(C2C(Oc3ccccc3)C(=O)N2c2ccc(C)c(C)c2)cc1OC (stereo not drawn)	-1.7	-0.6	-8.5	3278
Cc1ccc(-c2nnn(Cc3nc(N)nc(N4CCOCC4)n3)n2)cc1	0.9	0.0	-1.1	23278*
CCOc1cc(/C=N/NC(=O)c2nnn(-c3nonc3N)c2C)ccc1OCc1cccc(F)c1	-1.6	-1.2	7.0	5824
Cc1ccccc1OS(=O)(=O)c1cn(C)c(=O)n(C)c1=O	2.5	0.7	-1.1	4179
SMILES	Anthrax LF inh2	BoNT-A LC inh2	BoNT-F LC inh	Bead autofluor
Nc1nnnn1CC(=O)OCc1cccc(Br)c1	-0.8	?	-2.3	23207*
Cc1cccc(C)c1-n1nnnc1C1(C)CCC(=O)N1c1ccc(N2CCOCC2)cc1 (stereo not drawn)	-6.4	-0.2	-8.0	5729
CCCCNCc1cc(Br)c(OCC(=O)N2CCOCC2)c(OC)c1	-8.1	7.9	7.3	16518*
CNc1sc(C(=O)c2ccc(F)cc2)c(N)c1-c1nc2ccccc2s1	21.1	19.3	7.9	18218*
C=CCN(C(=O)CSc1nc2ccsc2c(=O)n1Cc1ccc(C(=O)O)cc1)c1ccccc1	-2.5	-0.2	-1.2	3861
CS(=O)(=O)N(CC(=O)N1CCOCC1)c1ccc2c(c1)OCO2	0.2	0.0	-7.2	3082
O=C(c1cccnc1)N1CCCc2ccccc21	-1.9	-0.5	-1.7	20718*
CCc1ccc(NC(=O)CC2NCCNC2=O)cc1 (stereo not drawn)	-0.1	0.4	-2.7	11220
CCCCNc1c2c3c(cccc3n(C)c1=O)C(=O)c1ccccc1-2	55.6*	74.4*	49.8*	8728
COc1ccc(C)cc1N(C(=O)c1ccccc1F)c1nc2ccccc2s1	1.6	1.1	2.1	8715
CC(=O)c1cnc(-c2cccc(Cl)c2)s1	-1.4	-0.7	-0.6	4199
COCCn1cc(C(=S)N2CCOCC2)c2ccccc21	-4.0	-0.1	-0.1	22910*
Cc1cc(C(=O)N2CCN(c3ccccc3)CC2)c(C)o1	-1.1	-1.8	-2.5	17012*
CC(C)c1nc(SCC(=O)N2CCCC2)c2ccccc2n1	-0.5	?	1.3	22830*
O=C(CC(NC(=O)c1ccccc1Cl)c1ccccc1)Nc1ccc2c(c1)OCO2 (stereo not drawn)	0.3	0.7	-0.1	20052*
COc1ccc(/C=N/NC(=O)c2cccc(Br)c2)cc1COc1ccccn1	0.1	-0.6	7.8	5508
[O-][N+]1=c2ccc(Nc3ccccc3)cc2=NC12CCCCC2	-7.9	-1.4	-14.8	16589*
CCOC1=C2CN(S(=O)(=O)c3ccccc3)[C@H](c3ccccc3)C[C@H]2n2c(=O)n(-c3ccccc3)c(=O)n2C1	-2.5	0.0	-0.8	6079
COc1ccc([C@@H]2[C@@H]3C(=O)N(C(C)(C)C)C(=O)[C@@H]3[C@]3(Cc4ccccc4)C(=O)N(c4ccc(C)cc4)C(=O)N23)cc1	0.8	-0.6	-8.8	4016
O=C(NNC(=O)c1ccccc1F)c1cccc(Cl)c1	0.0	-4.7	-6.5	25813*
Cc1ccc(S(=O)(=O)Nc2nsc(N)n2)cc1	-4.5	-3.3	-10.1	17173*
CCOc1cc(CNn2cnnc2)ccc1OCC(=O)NC1CCCCC1	-1.5	-4.7	-5.7	21782*
Cc1c(NC(=O)Nc2cccc(C(F)(F)F)c2)c(=O)n(-c2ccccc2)n1C	-3.2	-2.0	5.8	6822
Cc1ccccc1N(C(=O)Cn1nnc(-c2cccs2)n1)C(C(=O)NCCC(C)C)c1ccco1 (stereo not drawn)	-5.4	0.1	7.6	3291
Cc1cc(C(=O)N2CCN(c3cccc(Cl)c3)CC2)c(C)o1	-4.4	0.6	?	4003
SMILES	Anthrax LF inh2	BoNT-A LC inh2	BoNT-F LC inh	Bead autofluor
CCOC(=O)N1CCC(NC(=O)C2CCN(S(=O)(=O)c3cccs3)CC2)CC1	-2.0	1.0	0.6	20126*
COCCNC(=O)c1ccc(CS(=O)(=O)c2cccc(C(F)(F)F)c2)o1	-0.4	-4.8	-3.0	4003
C=CCn1c(O)c(C(C)=NCCN2CCOCC2)c(=O)[nH]c1=O	5.0	3.2	2.9	21797*
C=C1C(=O)C23C(O)C1CCC2C12CCCC(C)(COC(C)=O)C1C(O)C3(O)OC2 (stereo not drawn)	-8.0	0.2	-5.5	3054
COc1ccc(OC)c(/C=C2\NC(=O)NC2=O)c1	130.7*	22.8	?	6990
CP(=O)(Nc1ccc(Cl)cc1)c1nc2c(s1)CCCC2 (stereo not drawn)	-0.9	-0.3	-1.9	4233
O=C1CCCC/C1=C\Nc1ccccc1C(=O)O	-1.7	6.1	9.6	19879*
COc1ccc(CCC(=O)Nc2nccs2)cc1OC	2.5	1.0	-8.5	3625
COc1ccc(-c2noc(CN3CCCCC3)n2)cc1OC	-1.6	2.3	3.6	21443*
